# Test results as given in publication PMC5540273 (PLoS ONE, 2017).
# Read-outs that look alike come from different tables or passages of the source.
# Tests used:
# Conditions in all cases: n = 1
# KIT = system: KIT
# LATS1 = system: LATS1
# LATS2 = system: LATS2
# LCK = system: LCK
# LIMK1 = system: LIMK1
# LIMK2 = system: LIMK2
# LKB1 = system: T1, LKB1
# T1 construct: gene STK11
# LOK = system: T2, LOK
# T2 construct: gene STK10
# LRRK2 = system: LRRK2
# LTK = system: LTK
# [1] = concentration: 1 μM, replicates: in singlicate
# 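Note: KINOMEscan kinase panel screen.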
smiles,measurement,setting,value
Cn1ccc2ncnc(Oc3ccc(Nc4nc5ccccc5[nH]4)cc3)c21,%Inh,KIT; [1],77%
same,%Inh,LATS1; [1],0%
same,%Inh,LATS2; [1],0%
same,%Inh,LCK; [1],0%
same,%Inh,LIMK1; [1],0%
same,%Inh,LIMK2; [1],0%
same,%Inh,LKB1; [1],3%
same,%Inh,LOK; [1],93.7%
same,%Inh,LRRK2; [1],0%
same,%Inh,LTK; [1],0%
Cc1ccc(NC(=O)Nc2cccc(Cl)c2)cc1-c1ccc(C(=O)Nc2ccncc2)cc1 [GSK1398468],%Inh,KIT; [1],99.6%
same,%Inh,LATS1; [1],0%
same,%Inh,LATS2; [1],0%
same,%Inh,LCK; [1],25%
same,%Inh,LIMK1; [1],0%
same,%Inh,LIMK2; [1],12%
same,%Inh,LKB1; [1],0%
same,%Inh,LOK; [1],0%
same,%Inh,LRRK2; [1],0%
same,%Inh,LTK; [1],7%
COC(=O)c1c(-c2ccccc2)c2cc(C(=O)O)ccc2c(=O)n1Cc1ccccc1,%Inh,KIT; [1],93.1%
same,%Inh,LATS1; [1],22%
same,%Inh,LATS2; [1],0%
same,%Inh,LCK; [1],0%
same,%Inh,LIMK1; [1],1%
same,%Inh,LIMK2; [1],0%
same,%Inh,LKB1; [1],0%
same,%Inh,LOK; [1],0%
same,%Inh,LRRK2; [1],0%
same,%Inh,LTK; [1],0%
Cc1ccc(NC(=O)Nc2cccc(C(F)(F)F)c2)cc1 [GSK955403],%Inh,KIT; 1 µM,91.4%
same,%Inh,LATS1; 1 µM,0%
same,%Inh,LATS2; 1 µM,20%
same,%Inh,LCK; 1 µM,6%
same,%Inh,LIMK1; 1 µM,0%
same,%Inh,LIMK2; 1 µM,10%
same,%Inh,LKB1; 1 µM,16%
same,%Inh,LOK; 1 µM,0%
same,%Inh,LRRK2; 1 µM,0%
same,%Inh,LTK; 1 µM,0%
